According to PubChem BioAssay (Tox21):
Calls of active or inactive are those of the source. The call rests on the fitted dose curve; in most records, active means well fitted curve in the direction sought with a large enough effect in the repeat runs; inconclusive means weak or mixed curves; inactive means flat fitted curve, though single readings scatter.

Tests used:
[1] = qHTS assay to test for compound auto fluorescence at 535 nm (green) in HEK293 cells (AID 720680)
[2] = qHTS assay to test for compound auto fluorescence at 460 nm (blue) in HEK293 cell free culture (AID 720681)
Method in brief: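 Compounds were added to cell-free DMEM with 10% FBS and fluorescence read directly. The blue channel used 405 nm excitation and 460 nm emission, with triamterene as the reference fluorophore.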

[3] = qHTS assay to test for compound auto fluorescence at 535 nm (green) in HEK293 cell free culture (AID 720682)
Method in brief: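 Each library compound, or DMSO control, is added by pintool to medium alone, comprising DMEM and 10% FBS. Emission at 535 nm following 485 nm excitation is quantified against fluorescein.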

[4] = qHTS assay to test for compound auto fluorescence at 590 nm (red) in HEK293 cell free culture (AID 720683)
Method in brief: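 Cell-free wells of DMEM with 10% FBS received compound, and intrinsic fluorescence was read at excitation/emission 540/590 nm. Values expressed as equivalence to Rose Bengal sodium.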

[5] = qHTS assay to test for compound auto fluorescence at 590 nm (red) in HepG2 cell free culture (AID 720684)
Method in brief: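 Compounds are added to culture medium (MEM, 10% FBS) lacking cells, then fluorescence is read at excitation 540 nm, emission 590 nm, with Rose Bengal sodium as the equivalency standard.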

[6] = qHTS assay to test for compound auto fluorescence at 460 nm (blue) in HepG2 cell free culture (AID 720685)
Method in brief: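 Compound (23 nL) or DMSO pinned into cell-free MEM with 10% FBS; blue fluorescence read at 405/460 nm excitation/emission, expressed as auto-fluorescence equivalency to triamterene.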

[7] = qHTS assay to test for compound auto fluorescence at 535 nm (green) in HepG2 cell free culture (AID 720686)
[8] = qHTS assay to test for compound auto fluorescence at 460 nm (blue) in HepG2 cells (AID 720687)
Method in brief: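 HepG2 cells in MEM with 10% FBS, attached overnight at 37 C, were exposed to compound or DMSO for 1 hr at 37 C, 5% CO2. Blue fluorescence was read at 405/460 nm, with triamterene as reference fluorophore.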
On the % scale 0 is the no-effect control and ±100 the full control effect.

CC(=O)Nc1ccc(C)cc1
inactive: outcome [1] | outcome [2] | outcome [3] | outcome [4] | outcome [5] | outcome [6] | outcome [7] | outcome [8]

COc1ccc(OC)c(NC(=O)CC(C)=O)c1
inactive: outcome [1] | outcome [2] | outcome [3] | outcome [4] | outcome [5] | outcome [6] | outcome [7] | outcome [8]

CC(C)CCO
inactive: outcome [1] | outcome [2] | outcome [3] | outcome [4] | outcome [5] | outcome [6] | outcome [7] | outcome [8]

CN(C1CCCCC1)S(=O)(=O)c1ccccc1N
inactive: outcome [1] | outcome [2] | outcome [3] | outcome [4] | outcome [5] | outcome [6] | outcome [7] | outcome [8]

CCCCCCCCCCCCCCCC(=O)NCCO
inactive: outcome [1] | outcome [2] | outcome [3] | outcome [4] | outcome [5] | outcome [6] | outcome [7] | outcome [8]

CN(C)CCCNCCC#N
inactive: outcome [1] | outcome [2] | outcome [3] | outcome [4] | outcome [5] | outcome [6] | outcome [7] | outcome [8]

CC1CCC(C(C)(C)S)C(=O)C1 (stereo unspecified)
inactive: outcome [1] | outcome [2] | outcome [3] | outcome [4] | outcome [5] | outcome [6] | outcome [7] | outcome [8]

COCC(=O)Nc1c(I)c(C(=O)NCC(O)CO)c(I)c(C(=O)N(C)CC(O)CO)c1I (stereo unspecified)
inactive: fluorescence, % of fluorescein [1] -0.025% [at 18.6 µM] | fluorescence, % of fluorescent control [2] -0.0015% [at 18.6 µM] | activity change [3] 0.0796% [at 18.6 µM] | fluorescence, % of fluorescent control [4] 0.0121% [at 18.6 µM] | fluorescence, % of Rose Bengal [5] 0.0461% [at 18.6 µM] | fluorescence, % of fluorescent control [6] -0.109% [at 18.6 µM] | fluorescence, % of fluorescein control [7] -0.084% [at 18.6 µM] | fluorescence, % of fluorescent control [8] -0.143% [at 18.6 µM]

COc1cc2c3cc1Oc1cc(ccc1O)C[C@@H]1c4c(cc(OC)c(O)c4Oc4ccc(cc4)C[C@@H]3N(C)CC2)CC[N+]1(C)C
inactive: outcome [1] | outcome [2] | outcome [3] | outcome [4] | outcome [5] | outcome [6] | outcome [7] | outcome [8]

O=c1[nH]c(=O)c2ccccc2o1
inactive: outcome [1] | outcome [2] | outcome [3] | outcome [4] | outcome [5] | outcome [6] | outcome [7] | outcome [8]

Cc1oc(=O)oc1CN1CCN(c2cc3c(cc2F)c(=O)c(C(=O)O)c2n3C(C)S2)CC1 (stereo unspecified)
inactive: outcome [1] | outcome [2] | outcome [3] | outcome [4] | outcome [5] | outcome [6] | outcome [7] | outcome [8]

O=S(=O)(O)SSS(=O)(=O)O
inactive: outcome [1] | outcome [2] | outcome [3] | outcome [4] | outcome [5] | outcome [6] | outcome [7] | outcome [8]

BrC/C=C/CBr
inactive: fluorescence, % of fluorescein [1] 0.0238% [at 18.6 µM] | fluorescence, % of fluorescent control [2] -0.0065% [at 18.6 µM] | activity change [3] 0.0973% [at 18.6 µM] | fluorescence, % of fluorescent control [4] -0.0344% [at 18.6 µM] | fluorescence, % of Rose Bengal [5] 0.0351% [at 18.6 µM] | fluorescence, % of fluorescent control [6] -0.08% [at 18.6 µM] | fluorescence, % of fluorescein control [7] -0.0214% [at 18.6 µM] | fluorescence, % of fluorescent control [8] 0.058% [at 18.6 µM]

Cn1c(=O)c2c(ncn2CC2OCCO2)n(C)c1=O
inactive: outcome [1] | outcome [2] | outcome [3] | outcome [4] | outcome [5] | outcome [6] | outcome [7] | outcome [8]

CCOC(=O)CCc1ccccc1
inactive: outcome [1] | outcome [2] | outcome [3] | outcome [4] | outcome [5] | outcome [6] | outcome [7] | outcome [8]

CCCCCCCCCCCCCCCCI
inactive: fluorescence, % of fluorescein [1] 0.0243% [at 18.6 µM] | fluorescence, % of fluorescent control [2] -0.0222% [at 18.6 µM] | activity change [3] -0.0077% [at 18.6 µM] | fluorescence, % of fluorescent control [4] 0.0155% [at 18.6 µM] | fluorescence, % of Rose Bengal [5] -0.0349% [at 18.6 µM] | fluorescence, % of fluorescent control [6] -0.142% [at 18.6 µM] | fluorescence, % of fluorescein control [7] 0.0097% [at 18.6 µM] | fluorescence, % of fluorescent control [8] 0.151% [at 18.6 µM]

Cc1c(C(C)C)c(=O)n(-c2ccccc2)n1C
inactive: outcome [1] | outcome [2] | outcome [3] | outcome [4] | outcome [5] | outcome [6] | outcome [7] | outcome [8]

O=S1(=O)CCCC1
inactive: outcome [1] | outcome [2] | outcome [3] | outcome [4] | outcome [5] | outcome [6] | outcome [7] | outcome [8]

O=c1cc(O)c(Cl)c[nH]1
inactive: outcome [1] | outcome [2] | outcome [3] | outcome [4] | outcome [5] | outcome [6] | outcome [7] | outcome [8]

CC(=O)OC(C)(C)Cc1ccccc1
inactive: outcome [1] | outcome [2] | outcome [3] | outcome [4] | outcome [5] | outcome [6] | outcome [7] | outcome [8]

CCCCCCCCCCCCOC(C)=O
inactive: outcome [1] | outcome [2] | outcome [3] | outcome [4] | outcome [5] | outcome [6] | outcome [7] | outcome [8]

O=C(CN1CCN(Cc2ccc3c(c2)OCO3)CC1)N1c2ccccc2Sc2ccccc21
inactive: outcome [1] | outcome [2] | outcome [3] | outcome [4] | outcome [5] | outcome [6] | outcome [7] | outcome [8]

NS(=O)(=O)c1ccccc1OC(F)(F)F
inactive: outcome [1] | outcome [2] | outcome [3] | outcome [4] | outcome [5] | outcome [6] | outcome [7] | outcome [8]

OC[C@@H](O)[C@H](O)[C@@H](O)[C@@H](O)CO
inactive: outcome [1] | outcome [2] | outcome [3] | outcome [4] | outcome [5] | outcome [6] | outcome [7] | outcome [8]

CCOC(=O)C(C)(C)C
inactive: outcome [1] | outcome [2] | outcome [3] | outcome [4] | outcome [5] | outcome [6] | outcome [7] | outcome [8]

CCS(=O)(=O)CCn1c([N+](=O)[O-])cnc1C
inactive: fluorescence, % of fluorescein [1] 0.101% [at 18.6 µM] | fluorescence, % of fluorescent control [2] 0.0677% [at 18.6 µM] | activity change [3] 0.0328% [at 18.6 µM] | fluorescence, % of fluorescent control [4] -0.106% [at 18.6 µM] | fluorescence, % of Rose Bengal [5] 0.0121% [at 18.6 µM] | fluorescence, % of fluorescent control [6] 0.0838% [at 18.6 µM] | fluorescence, % of fluorescein control [7] -0.0978% [at 18.6 µM] | fluorescence, % of fluorescent control [8] 0.0125% [at 18.6 µM]

O=C1NC2NC(=O)NC2N1 (stereo unspecified)
inactive: outcome [1] | outcome [2] | outcome [3] | outcome [4] | outcome [5] | outcome [6] | outcome [7] | outcome [8]
